Results published in PubChem BioAssay (NCATS).
For part of these data: Entries with a potency or affinity are not part of this list. Calls of active or inactive are those of the source.

Tests used:
[1] = Ebola virus entry assay, green fluorescence channel
[2] = Ebola virus entry assay, ratio channel readout
[3] = Ebola virus entry assay, blue channel fluorescence
[4] = Ebola virus entry assay, ratio channel
[5] = Ebola virus entry assay, green channel fluorescence
[6] = Ebola virus entry assay, blue channel fluorescence; remark: listed apart in the source
[7] = Ebola virus entry assay, reporter ratio channel; AC50: Channel type: primary unless noted; outcome: Channel type: primary unless noted
[8] = Ebola virus entry assay, blue channel (ratio component)
[9] = Ebola virus entry reporter assay, green channel fluorescence
[10] = Ebola virus entry cell assay, ratio channel

Measured: outcome

Cn1c(=O)c2c(ncn2CC(O)CO)n(C)c1=O (stereo not given)
inactive: all assays above

O=NN(CCCl)C(=O)NCCCl
inactive: all assays above

C[C@@H]1C[C@H]2[C@@H]3CCC4=CC(=O)C=C[C@]4(C)[C@@]3(F)[C@@H](O)C[C@]2(C)[C@@]1(O)C(=O)CO
inactive: all assays above

CCC1C(=O)OCC1Cc1cncn1C (stereo not given)
inactive: all assays above

CC1=C(C(=O)O)N2C(=O)[C@@H](NC(=O)[C@H](N)c3ccc(O)cc3)[C@H]2SC1
inactive: all assays above

O[C@@H]1CO[C@H]2[C@@H]1OC[C@@H]2O
inactive: all assays above

CCOc1ccccc1OCCN[C@H](C)Cc1ccc(OC)c(S(N)(=O)=O)c1
inactive: all assays above

COc1ccc2nc(S(=O)Cc3ncc(C)c(OC)c3C)[nH]c2c1 (stereo not given)
inactive: all assays above

NS(=O)(=O)c1cc2c(cc1C(F)(F)F)NCNS2(=O)=O
inactive: all assays above

O=P(O)(O)C(O)(Cc1cccnc1)P(=O)(O)O
inactive: all assays above

O=C1CCC(N2C(=O)c3ccccc3C2=O)C(=O)N1 (stereo not given)
inactive: all assays above

Cc1onc(-c2c(Cl)cccc2Cl)c1C(=O)N[C@@H]1C(=O)N2[C@@H]1SC(C)(C)[C@@H]2C(=O)O
inactive: all assays above

Cc1cccc(Nc2ccccc2C(=O)O)c1C
inactive: all assays above

CS(=O)(=O)OCCCCOS(C)(=O)=O
inactive: all assays above

Cn1cnc([N+](=O)[O-])c1Sc1ncnc2nc[nH]c12
inactive: all assays above

NCCC(O)(P(=O)(O)O)P(=O)(O)O
inactive: all assays above

CC(C)(C)NC(=O)[C@@H]1CN(Cc2cccnc2)CCN1C[C@@H](O)C[C@@H](Cc1ccccc1)C(=O)N[C@H]1c2ccccc2C[C@H]1O
inactive: all assays above

CCC1(c2ccccc2)C(=O)NCNC1=O
inactive: all assays above

CCCCN1C[C@H](O)[C@@H](O)[C@H](O)[C@H]1CO
inactive: all assays above

O=C1CC[C@@]2(O)[C@H]3Cc4ccc(O)c5c4[C@@]2(CCN3CC2CC2)[C@H]1O5
inactive: all assays above

CNCCc1ccccn1
inactive: all assays above

CC(=O)N[C@@H](CS)C(=O)O
inactive: all assays above

CCN(CC)CCNC(=O)c1cc(Cl)c(N)cc1OC
inactive: all assays above

Nc1nnc(-c2cccc(Cl)c2Cl)c(N)n1
inactive: all assays above

CCCCNc1ccc(C(=O)OCCOCCOCCOCCOCCOCCOCCOCCOCCOC)cc1
inactive: all assays above

CCCCc1nc(Cl)c(CO)n1Cc1ccc(-c2ccccc2-c2nn[nH]n2)cc1
inactive: all assays above

CCCc1cc(=O)[nH]c(=S)[nH]1
inactive: all assays above

O=C(O)CCNC(=O)c1ccc(N=Nc2ccc(O)c(C(=O)O)c2)cc1
inactive: all assays above

COc1cc(C(=O)NCc2ccc(OCCN(C)C)cc2)cc(OC)c1OC
inactive: all assays above

O=NN(CCCl)C(=O)NC1CCCCC1
inactive: all assays above

CC(C)Nc1cccnc1N1CCN(C(=O)c2cc3cc(NS(C)(=O)=O)ccc3[nH]2)CC1
inactive: all assays above

OC(Cn1cncn1)(Cn1cncn1)c1ccc(F)cc1F
inactive: all assays above

CN/C(=C\[N+](=O)[O-])NCCSCc1ccc(CN(C)C)o1
inactive: all assays above

Cc1oncc1C(=O)Nc1ccc(C(F)(F)F)cc1
inactive: all assays above

O=C(CCCCCCC(=O)Nc1ccccc1)NO
inactive: all assays above

CCCC(=O)Nc1ccc(OCC(O)CNC(C)C)c(C(C)=O)c1 (stereo not given)
inactive: all assays above

CCCCNC(=O)NS(=O)(=O)c1ccc(C)cc1
inactive: all assays above

O=C(OC1C[C@H]2CC[C@@H](C1)[N+]21CCCC1)C(O)(c1ccccc1)c1ccccc1 (stereo not given in full)
inactive: all assays above

N[C@@H](C(=O)N[C@@H]1C(=O)N2C(C(=O)O)=C(Cl)CS[C@H]12)c1ccccc1
inactive: all assays above

O=c1n(CCCN2CCN(c3cccc(Cl)c3)CC2)nc2ccccn12
not listed: [9]
inactive: all other assays above

C[n+]1ccccc1/C=N/O
not listed: [9]
inactive: all other assays above

COc1ccc(-c2cc(=S)ss2)cc1
not listed: [9]
inactive: all other assays above

Nc1nc(F)nc2c1ncn2[C@@H]1O[C@H](CO)[C@@H](O)[C@@H]1O
not listed: [9]
inactive: all other assays above

NC(=O)NO
not listed: [9]
inactive: all other assays above
